Compounds with a hit are over-represented: about 2.5% of the library has one in this group of screens.
V-ATPase pHluor = regulators of yeast V-ATPase proton pumping, primary screen, pHLuorin cytosolic pH fluorescence; response, % at 10 µM; AID 504577, 2011; S. cerevisiae; 350,000 compounds, 0.37% hits; in the data active = response mostly above about 7.3%, no sharp cut-off; inactive = mostly below about 5.4%; note: actives read high
Efflux pump inh = inhibitors of Candida efflux pumps in yeast, primary screen, S. cerevisiae, Nile Red, multiplex; S. cerevisiae Candida pump triplex; inhibition, % at 10 µM; 330,000 compounds, 0.44% hits;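 active = plate passing quality check with inhibition over a set limit, or well fluorescence over plate mean plus 4 SD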;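 note: Nile Red retained in pooled yeast measured as flow cytometry median fluorescence; 0% = buffer negative control and 100% = Enniatin B positive control; higher means more Nile Red kept so more efflux inhibition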
Mot1-301 SUMO = yeast Mot1-301 growth rescue at high temperature, primary screen, SUMOylation pathway inhibitor project, S. cerevisiae, ATP luminescence, 38.5C; AID 2716, 2010; S. cerevisiae Mot1-301 growth rescue; percent above DMSO median, 100 means doubled; 320,000 compounds, 1% hits; growth rescue, % at 18.8 µM;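 active = every valid replicate shows activation above 250% relative to neutral control wells; inactive = the rest, any valid replicate at or below 250%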;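 note: OY570 slx delta 5 strain wells were the positive control but not used for scaling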
AI-2 QS mod = Vibrio harveyi AI-2 quorum sensing modulators, primary screen, JMH597 strain, luminescence/OD600 ratio. activity change, % at 7.5 µM. 300,000 compounds, 0.4% hits. Vibrio harveyi JMH597 AI-2 luminescence/OD600 ratio, 9 h; stronger effect = lower value; strain lacks LuxN and CqsS sensors; 0 = neutral-control median; in the data active = activity change below about -75%, passing the limit was not always enough;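 note: luminescence divided by OD600 gain over 9 h not by final OD600 alone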
ATG4B inh = ATG4B protease inhibitors, primary screen, biochemical, fluorescence, uHTS; Cysteine protease ATG4B (Homo sapiens), Q9Y4P1; ATG4B cleavage of LC3-PLA2, NBD-HPC fluorescence, 1 h; inhibition, % at 8.33 µM; 340,000 compounds, 0.51% hits; AID 504462, 2011; in the data active = inhibition above about 40%
Target sequence (Q9Y4P1 whole entry, looked up): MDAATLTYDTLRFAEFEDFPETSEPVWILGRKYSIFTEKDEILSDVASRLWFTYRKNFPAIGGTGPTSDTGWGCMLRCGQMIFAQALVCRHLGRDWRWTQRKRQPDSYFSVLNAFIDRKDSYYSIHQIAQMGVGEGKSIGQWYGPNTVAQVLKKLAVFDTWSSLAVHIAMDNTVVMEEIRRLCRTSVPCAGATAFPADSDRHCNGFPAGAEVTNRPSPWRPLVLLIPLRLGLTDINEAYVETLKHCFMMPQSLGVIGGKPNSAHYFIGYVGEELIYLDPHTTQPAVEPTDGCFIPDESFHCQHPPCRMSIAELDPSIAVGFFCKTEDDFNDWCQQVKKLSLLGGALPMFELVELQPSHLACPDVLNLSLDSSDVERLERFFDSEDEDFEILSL
Yeast Mot1 SUMO = growth restoration of Mot1-301 yeast on galactose, dose response, SUMO pathway inhibitor project, whole organism, S. cerevisiae, ATP luminescence, cherry-picked samples; shares compounds with Mot1-301 SUMO; S. cerevisiae Mot1-301 galactose growth, 24 h; -100 = growth of slx-deleted rescue strain; growth activity, percent, % at 42 µM; 2,300 tested, under 10 active; AID 493004, 2010;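 active = Signal drops as the depositor expects, and the fitted half-maximal dose is no more than ten times the top valid tested dose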;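 note: more negative values mean stronger growth rescue toward the control strain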
The depositor's hits bear a star; · = not tested or not shown; + = active, no number; [ ] = dose if it differs, or a comment.

SMILES	V-ATPase pHluor	Efflux pump inh	Mot1-301 SUMO	AI-2 QS mod	ATG4B inh	Yeast Mot1 SUMO
COc1ccccc1/C=C/CN1CCC(Oc2ccc(C(=O)N3CCCC3)cc2)CC1	-0.1	0.0	2.1	4.2	19.9	·
COc1ccc(C(=O)O/N=C(\N)c2ccccc2)cc1OC	-2.8	-0.1	379.8*	3.5	-3.1	-0.3
COc1ccc(C(=O)NCC(=O)Nc2ccccc2)cc1OC	-3.9	0.1	449.2*	26.8	-12.8	0.6
O=C(OCC(=O)N1CCN(c2ccccc2)CC1)c1nc(Cl)ccc1Cl	-0.1	-0.1	640.6*	·	3.0	0.4
COc1ccc(NC(=O)c2ccc(COc3ccccc3OC)o2)cc1OC	5.8	-0.1	476.2*	13.1	-9.3	0.0
Oc1cccc(C(O)CNCc2ccc(OCc3ccc(Cl)cc3Cl)cc2)c1 (stereo not given)	0.3	0.1	54.4	35.6	-8.9	·
CCOc1ccc(S(=O)(=O)N2CCN(C(=O)CN3C(=O)NC4(CCCC4)C3=O)CC2)cc1	-1.4	-0.1	666.2*	25.7	-2.3	-0.5
Cc1cc(NC(=O)c2ccc(N3C(=O)CCC3=O)cc2)no1	6.5	0.1	700.9*	4.5	3.6	0.1
Cc1nn(C)cc1CNC(=O)C1CCC(=O)N(Cc2cccc(C(F)(F)F)c2)C1 (stereo not given)	-1.6	0.0	374.7*	21.3	1.2	-0.1
Cc1nn(C)c(C)c1NS(=O)(=O)c1ccc(Cl)s1	4.9	0.1	-10.9	·	-1.6	·
O=C(CC(O)c1ccncc1)c1ccccc1O (stereo not given)	-1.4	·	·	·	0.9	·
CCOc1ccc(S(=O)(=O)N2CCN(CC(O)COc3cccc([N+](=O)[O-])c3)CC2)cc1 (stereo not given)	-6.8	0.5	588.2*	11.0	-1.4	0.1
CC(C)(C)C(=O)NC1(C(F)(F)F)NC(=O)N(c2ccccc2F)C1=O (stereo not given)	-5.5	0.3	482.9*	10.6	-12.0	0.5
COc1ccc(NC(=O)N2CC(C)OC(C)C2)cc1OC (stereo not given)	-4.1	-0.1	-20.9	6.1	-15.2	·
CCOC(=O)NNC(=O)CCn1c2c(c3ccccc31)CCCC2	2.9	0.1	960.0*	14.3	17.4	0.1
Cc1[nH]nc2c1C(c1ccco1)C(C#N)=C(N)O2 (stereo not given)	1.1	-0.2	-3.2	6.6	7.4	·
COC(C(=O)Nc1ccnn1C1CCN(Cc2cnn(C(C)C)c2)CC1)c1ccccc1 (stereo not given)	1.5	0.0	19.8	15.5	-2.7	·
CC(C)C1N(C(N)=S)N=CC1(C)C (stereo not given)	-1.1	0.1	0.7	6.0	1.2	·
C/C(=C\C(=O)c1ncc(C(F)(F)F)cc1Cl)N(C)C	0.6	0.0	-14.5	7.7	-0.9	·
O=C(Nc1ccc(S(=O)(=O)N2CCOCC2)cc1)C1COc2ccccc2O1 (stereo not given)	-4.1	-0.2	-6.7	-0.8	-16.8	·
CC(C)c1ccc(N2CC(C)(C)C2=O)cc1	-7.9	0.4	126.1	27.8	-12.6	·
Cc1ccc(N2C(=O)c3cccc4c(N5CCN(C)CC5)ccc(c34)C2=O)c2cccnc12	·	-0.1	701.8*	9.5	-15.4	-0.5
COc1ccc(/C=C2/SC(=O)N(NS(=O)(=O)c3ccccc3)C2=S)cc1OC	4.7	-0.4	375.3*	·	4.2	-1.6
C/C(CC1(O)C(=O)Nc2ccccc21)=N\O (stereo not given)	7.0	0.1	518.6*	-1.0	4.3	-0.2
Cc1ccc(/C=C/C(=O)O)cc1S(=O)(=O)N(CCO)CCO	3.9	0.1	389.7*	34.4	-4.7	0.3
SMILES	V-ATPase pHluor	Efflux pump inh	Mot1-301 SUMO	AI-2 QS mod	ATG4B inh	Yeast Mot1 SUMO
O=C(CSc1nnc(NC(=O)CN2CCOCC2)s1)Nc1ccccc1	1.2	-0.1	+	15.6	1.6	-0.2
COc1ccc(NC(=O)C(c2ccccc2)N2CCN(c3ccccn3)CC2)cc1Cl (stereo not given)	-2.2	-0.1	754.7*	6.3	1.1	0.5
COc1ccc(CCN(C)CCCC(C#N)(c2ccc(OC)c(OC)c2)C(C)C)cc1OC (stereo not given)	-1.3	·	·	·	-5.1	-0.2
O=C1Nc2ccccc2/C1=C/c1ccccc1Cl	-3.6	0.1	-8.3	3.0	-1.4	·
O=C(Nc1nnc(-c2ccco2)o1)c1ccc(S(=O)(=O)N2CCCC2)cc1	1.0	0.4	473.7*	21.4	-5.2	-0.4
CCC1SC2=NC(C)=C(C(=O)OCCOC)C(c3ccc(C(=O)OC)cc3)N2C1=O (stereo not given)	2.9	-0.1	831.9*	17.9	-11.7	-0.8
Cn1c(=O)nc2n(Cc3ccccc3)c3ccccc3cc-2c1=O	-1.2	0.0	417.0*	8.4	-8.8	-0.5
CC(C)c1onc(C(=O)N(C)Cc2ccccc2)c1[N+](=O)[O-]	6.9	0.0	726.3*	7.0	9.8	0.3
CS(=O)(=O)N1CCc2cc(NC(=O)c3ccc(Cl)cc3Cl)ccc21	-1.9	-0.1	8.9	16.5	-5.6	·
CCOC(=O)C(NC(C)=O)C(OC(C)=O)c1cccc(N(CCO)CCO)c1 (stereo not given)	-6.8	0.0	-9.1	28.5	-6.8	·
Cc1ccn(CCC(=O)N2CCc3ccccc32)n1	-0.3	-0.3	3.5	4.2	-13.5	·
COc1ccc(C(=O)N2CCN(c3ccccc3OC)CC2)cc1	-0.6	0.0	1.7	34.9	-0.2	·
COc1cc(OC)cc(OC(=O)C2CCN(C3=NS(=O)(=O)c4ccccc43)CC2)c1	2.2	0.2	-2.1	·	-7.1	·
CCOc1ccccc1/C=N\Nc1cnn(Cc2ccccc2)c(=O)c1Cl	0.7	-0.1	+	36.1	-6.6	0.1
O=C(C1CCN(C2CC(=O)N(c3cccc(Cl)c3)C2=O)CC1)N1CCCC1 (stereo not given)	6.6	0.3	416.8*	20.8	-5.2	-1.0
O=C(Nc1ccccc1OCc1ccccc1)c1ccccc1Br	-1.9	0.1	-2.0	11.8	12.5	·
CSc1ccc(CN(C)CC(=O)NC(C)c2ccccc2)cc1 (stereo not given)	3.0	0.0	15.8	16.6	1.5	·
O=C(CSc1nnc(CNC(=O)c2ccccc2F)o1)NCCc1ccccc1	0.6	0.1	+	15.3	-12.8	0.5
COc1ccc(C(C)NC(=S)NCc2ccc(F)cc2)cc1OC (stereo not given)	1.4	0.1	-5.7	3.1	10.1	·
CC(=O)c1ccc(N/N=C2/CCCNC2=O)cc1	3.9	-0.1	2.7	3.2	-3.6	·
Cc1ccccc1Nc1cc(=O)oc2ccccc12	-4.3	-0.1	370.2*	7.0	3.0	0.8
